# Pf Dd2 inh: Plasmodium falciparum Dd2 growth inhibition. AID 1347417. Potency, µM (doses to about 28.9 µM), inactives show top-dose activity, negative = inhibition, actives largely listed as inhibitors. actives 4.3% (n = 120,000). P. falciparum Dd2 growth, SYBR Green, 72 h; active = well fitted inhibition curve with a large enough effect;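 note: plate controls were DMSO vehicle for no effect and reference drug for full effect; nearly all actives have a fitted effect of over 65% in size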
#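 Infected erythrocytes (Dd2, 0.3% parasitemia, 2.5% hematocrit final) are added to compound in RPMI-1640/Albumax II medium, grown 72 h at 37C in low oxygen, then lysed with saponin/Triton-X containing SYBR Green and read by fluorescence.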
# The depositor's hits bear a star; i = inactive; [ ] = dose if it differs, or a comment. Many of the other results were omitted from the sample, so hits are more common in it than they were. Potency is the fitted concentration of half-maximal effect.
SMILES,Pf Dd2 inh
Oc1ccccc1CN1CCOC[C@H]1c1ncc(-c2ccc(F)cc2F)[nH]1,3.2µM*
Fc1ccccc1-c1noc(NCCc2ccc(Cl)cc2)n1,i
Cc1cccc(C(=O)N2C[C@@H]3CCCN4CCC[C@@H]([C@H]34)[C@H]2CCCC(=O)NCC2CC2)c1,-25%
COCCC1(NC(=O)CCc2ccc(OC)cc2)CCN(C2CCOCC2)CC1,i
COc1cccc(-c2cnc3[nH]cc(CC(=O)N4CCN(C)CC4)c3c2)c1,i
CCN1CC2(CCC1=O)CCN(Cc1ccc(C(F)(F)F)c(F)c1)CC2,-8%
COC(=O)[C@H](NC(=O)C1=C[C@@H](NC(=O)c2ccc(F)c(Cl)c2)[C@@H](O)[C@H](O)C1)C(C)C,-18%
O=C1N(C2CCNCC2)C(c2ccccc2)C12CCCC2 (stereo not drawn),5µM*
Cc1ccc(C(=O)NCc2nnc3c(-c4nc(C5CC5)no4)cccn23)cc1C,-13%
Cc1ccc(NC(=O)C2CCN(C(=O)c3ncn4c3COC(c3ccc(F)cc3)C4)CC2)c(F)c1 (stereo not drawn),i
O=C1NC[C@@H](CCC(=O)N2CCN(c3ccccc3)CC2)N2C[C@@H](NCc3ccccn3)C[C@@H]12,-6%
O=C(Cc1ccccc1)N1CCC2(CC1)CN(c1ccncn1)CC2CO (stereo not drawn),i
O=C(O)CCC(=O)NC1CC2(CCN(Cc3ccncc3)CC2)c2ccccc21 (stereo not drawn),38%
Cc1ccc([C@H]2C[C@@H](O)[C@@H](O)[C@@H]2NC(=O)C2CC2)cc1,21%[44.1 µM]
CS(=O)(=O)N1CCC(C2CCN(C(=O)Cc3ccc(F)cc3)C2)CC1 (stereo not drawn),5%
O=C(O)CCn1ncc2cc(OCc3ccc(-c4cccc(CO)c4)cc3)ccc21,i
Cc1cc(C(=O)N2CCC(N3C[C@H](O)C[C@H]3C(=O)NC3CCCCC3)CC2)nn1C,8%
O=C1CCSC2(C(=O)N(Cc3ccc(F)cc3)c3ccccc32)N1c1ccc(F)c(F)c1 (stereo not drawn),-6%
CN(C)c1ncnc2sc3c(c12)CCN(Cc1ccncc1)C3,i
COc1ccccc1NC(=O)Cn1c(C)cc2nc3n(c(=O)c21)CCCCC3,-15%
CSCC(=O)N1CC[C@H](NC(=O)Nc2ccc(F)cc2F)[C@H]1C(=O)N[C@@H](Cc1cccs1)C(N)=O,12%
CCC1c2nccn2CCCN1C(=O)COC (stereo not drawn),29%
COCCN1C(=O)[C@@H]2C[C@@H](CN2C2CCCC2)Oc2ccccc21,-30%[44.1 µM]
COc1ccc(NC(=O)c2c(NC(=O)COc3ccc(Cl)cc3)sc3c2CCCCC3)cc1,3.2µM*
COc1ccc(C2(c3nc(C4CC(=O)N(C5CCCCC5)C4)no3)CC2)cc1 (stereo not drawn),11µM*
SMILES,Pf Dd2 inh
COc1ccc(CN2C(=O)COC[C@H]2C(=O)NCc2ccc(Cl)cc2)c(OC)c1,21%
CN1C[C@H]2CN(Cc3cn(C)c4ccccc34)CCN2C1=O,-28%[44.1 µM]
CCOc1ccccc1NC(=O)N1CC2CC(C1)[C@H]1CCCC(=O)N1C2 (stereo partly drawn),-10%
CC[C@H]1CN(C(=O)C2CC2)CC[C@H]1CC(=O)N(C)CCC#N,-18%[44.1 µM]
CC1CCN(C(=O)[C@@H](C)C2CC[C@@]3(C)CC[C@H](NC(=O)COc4ccccc4)[C@@H](C)[C@@H]3[C@H]2O)CC1 (stereo partly drawn),i
O=C(CCc1nc(C2CCOC2)no1)NC1CCCCCCC1 (stereo not drawn),23%
COc1ccc(-c2cc(C(F)(F)F)nc(SCC(=O)N3CCCCC3C)n2)cc1OC (stereo not drawn),92%
COc1ccc(C2(C(=O)N3CCC(CC(=O)NC4CC4)C3)CC2)cc1 (stereo not drawn),26%
CN1CCCN(C(=O)c2ccsc2)c2ccccc21,-10%
O=C(NC1CCC1)c1ccc2c(c1)C1(CCN(CC3CC3)C1)CN2Cc1ccccc1 (stereo not drawn),14µM*
COc1ccc(CNC(=O)N2C[C@@H](Oc3ccccc3)C[C@@H]2C(=O)N2CCOCC2)cc1,-3%
COc1ccccc1Nc1ncc2c(n1)CN(C(=O)c1cccc(O)c1)CCN2,-4%[44.1 µM]
O=C1CC2(CCN(Cc3ccc(F)cc3)CC2)Oc2ccccc2N1,i
COCCCNC(=O)N1C[C@@H](Oc2ccccc2)C[C@H]1C(=O)N1CCOCC1,16%
COc1ccc(CN2CCC3(CN[S+](=O)([O-])c4ccccc4N3)C2)cc1 (stereo not drawn),i
COc1ccc(NC(=O)N2CC(c3nnc(-c4ccncc4)o3)C3(CCOCC3)C2)cc1 (stereo not drawn),-23%
O=C1CCN(C2CCOCC2)CCCC(c2nc(-c3cccnc3)no2)CCN1 (stereo not drawn),-1%
O=C(O)CCC(=O)N1Cc2ccccc2CC2(CCCN(Cc3ccncc3)C2)C1 (stereo not drawn),0%
COc1ccc(Cn2c(SCc3ccc(C(=O)NC4CCCCC4)cc3)nc3ccncc32)cc1,7.9µM*
CCC(CC)NCc1cccnc1Oc1ccccc1,13µM*
O=C(NCc1ccc(F)cc1)c1ccc(Nc2nc3ccccc3n3nnnc23)cc1,-21%
CS(=O)(=O)N1CCC(C2CCN(Cc3ccsc3)C2)CC1 (stereo not drawn),i
COc1cccc(CC(=O)N2CCC3(CC2)N=C(c2ccccc2)NO3)c1,i
COc1ccc(C(=O)N[C@@H]2CN(c3ncccn3)C[C@H]2CN(C)C)cc1F,6%
Cc1nc(CN2CC3(CCN(C)C3)c3cc(C(=O)NCCc4ccccc4)ccc32)cs1 (stereo not drawn),11µM*
SMILES,Pf Dd2 inh
Cc1ccc(C(C)C)c(OCC(=O)NCC2(N(C)C)CCCCC2)c1,2.8µM*
COCCN1C(=O)c2ccccc2C(C(=O)NC2CCCC2)C12CCCCC2 (stereo not drawn),12%
COc1ccccc1N1CCN(C(=O)C(OC)c2ccccc2)CC1=O (stereo not drawn),-2%
Cc1ccc(C(=O)Nc2c(C)nc3ccccn3c2=O)cc1,17%
Cc1[nH]cnc1-c1nccn1CCCOC1CCN(C)CC1,-5%
Cc1nc(-c2cn(C3CCCN(C(=O)c4c(F)cccc4F)C3)nn2)no1 (stereo not drawn),i
COc1ccc(CN2Cc3[nH]cnc3C[C@H]2c2nc(-c3ccc(C)cc3)no2)cc1,22µM*
CN(C)c1cccc(Oc2nnnn2[C@H]2CO[C@H]3[C@@H]2OC[C@@H]3NC(=O)c2cncnc2)c1,-21%
COCc1ncc(C)n1CCNC(=O)c1ccc(C)[nH]c1=O,-13%
CCCCN(CC)CCCNC(=O)c1cn(CC(C)C)c(=O)c2c1c1ccccc1n2C,7.1µM*
O=S(=O)(C1CC1)N1CCn2c(nnc2C2CCCN2)C1 (stereo not drawn),11%
CCOC(=O)c1c(C)oc2nc(C)nc(NCCc3ccc(C)cc3)c12,-10%
COc1cc(OC)c(NC(=O)C2CCN(S(=O)(=O)c3c(C)noc3/C=C/c3c(C)cc(C)cc3C)CC2)cc1Cl,i
CCCN1C(=O)Cc2ccccc2C1C(=O)NCc1ccc(F)cc1Cl (stereo not drawn),-17%
CCn1c(CN2CCCCC2)nc2cc(NC(=O)COc3ccc(C(C)(C)C)cc3)ccc21,8.9µM*
Cc1ccc(C2Cn3nnc(C(=O)NCc4ccc(F)cc4)c3CO2)cc1 (stereo not drawn),i
COC(=O)c1ccc2nc(C[C@@H]3C[C@@H](C(C)C)[C@H](CNC(=O)[C@@H]4CCCC[C@@H]4C(=O)O)C=C3C)[nH]c2c1,-13%
CC(C)c1ccc(S(=O)(=O)N2CCC(CC(=O)NCc3ccccc3)C2)cc1 (stereo not drawn),i
COCCC(=O)N1CCc2c(n(CCOc3ccccc3)n(-c3ccccc3)c2=O)C1,23%[44.1 µM]
CN(C)C1CCN(Cc2cc3cc4c(cc3nc2-c2ccc(Cl)cc2)OCO4)C1 (stereo not drawn),11µM*
COCC(=O)N[C@H](C)c1onc(C)c1C(=O)O,15%[44.1 µM]
